# Data published in PubChem BioAssay AID2546 (National Center for Advancing Translational Sciences (NCATS), 2010).
# Hit rate of the full screen: of about 310,000 compounds, about 11,000 (3.5%) were called active. Inconclusive results (about 8%) are left out. The call rests on the fitted dose curve; in most records, active means well fitted inhibition curve with a large enough effect; inconclusive means small, poorly fitted or top-dose-only effect, or effect the other way; inactive means flat fitted curve, though single readings scatter. Shown is part of a subset that was picked to be rich in actives.
# Assay: VP16 counterscreen qHTS for inhibitors of ROR gamma transcriptional activity;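 further: Gal4-VP16 expression switched on by copper sulfate through the metallothionein promoter; nearly all actives have a fitted effect of over 50% in size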
# Details: Drosophila S2 Gal4-VP16 UAS-luciferase, luminescence, 20 h; series mostly up to 53.6 µM; activity, negative = inhibition: at the top concentration
# On the % scale 0 is the no-effect control and ±100 the full control effect; potency means the concentration at half of the fitted maximal effect.
Compound,"activity, negative = inhibition",Potency
O=C(Cc1cccs1)Nc1cccc(-c2nc3ccccc3[nH]2)c1,15.7% (inactive),
CC1CCCCN1C(=O)CCS(=O)(=O)Cc1ccccc1 (stereo not given),1.9% (inactive),
COC(=O)c1ccc2c(=O)n(CCN3CCOCC3)c(SCC(=O)Nc3cccc(OC)c3)nc2c1,8.75% (inactive),
CSc1ncc(C(=O)Nc2ccc(C)cc2C)c(C)n1,-4.09% (inactive),
COc1ccccc1C(=O)N1CC2(C)CC1CC(C)(C)C2 (stereo not given),-3.63% (inactive),
Cc1ccc(CSCC2Nc3ccc(C(=O)N4CCN(c5ccc(F)cc5)CC4)cc3NC2=O)cc1 (stereo not given),0.0449% (inactive),
CCCCCCC(=O)N(O)C1CC(=O)N(c2ccccc2)C1=O (stereo not given),,5.01 µM (active)
Cc1ccc(O)c(NC(=O)c2cc(-c3ccco3)on2)c1,5.28% (inactive),
CCC(C(=O)OC)n1cnc2scc(-c3ccc(C)cc3)c2c1=O (stereo not given),-5.09% (inactive),
CC(C)=CCN1CCN(Cc2cc3ccccc3[nH]2)CC1CCO (stereo not given),23.2% (inactive),
CC(=O)c1c(C)oc2ccc(NS(=O)(=O)c3ccc(C(=O)O)cc3)cc12,4.83% (inactive),
CC(=O)c1c(C)oc2ccc(NS(=O)(=O)c3ccccc3)cc12,-22.8% (inactive),
O=C(NC(=S)Nc1ccccc1N1CCCCC1)c1ccc(F)cc1,,6.31 µM (active)
COc1ccc(C2=Nn3c(nnc3-c3ccccc3O)SC2)cc1,-17% (inactive),
COc1cc(OC)nc(S(C)(=O)=O)n1,-27.7% (inactive),
COc1ccc(N2CCC(CNC(=S)Nc3c(C)cccc3C)C2)cc1 (stereo not given),,2.24 µM (active)
COCCN(CC(=O)Nc1ccccc1C)S(=O)(=O)c1ccc(S(=O)(=O)N2CCCC2)cc1,-1.46% [at 0.365 µM] (inactive),
N#CC1(NC(=O)COC(=O)CCN=C2NS(=O)(=O)c3ccccc32)CCCCC1,,inactive
COc1ccccc1/C=C/C(=O)NC(=S)N1CCOCC1,,8.91 µM (active)
Oc1ccccc1CN1CCN(C(c2ccccc2)c2ccccc2)CC1,15.7% (inactive),
O=C(Oc1ccc(Br)cc1)c1cccnc1,-1.3% (inactive),
CCOc1ccccc1NS(=O)(=O)c1c[nH]c(C(=O)OC)c1,0.313% (inactive),
Cc1ccc(NC(=O)C(=O)NCc2ccco2)c(C)c1,21.4% (inactive),
CC(C)(C)c1nnc(N/N=C/c2ccc(O)cc2)n(N)c1=O,,2.24 µM (active)
CCOc1cc(/C=N/n2cnnc2)c(Br)cc1O,,5.62 µM (active)
CC(=O)NCC(=O)N1CCC(n2nccc2NC(=O)CCCc2ccccc2)CC1,29% (inactive),
COc1ccccc1N1CCN(S(=O)(=O)CCNC(=O)c2ccc(OC(C)C)cc2)CC1,-17.5% (inactive),

Compound,"activity, negative = inhibition",Potency
CC(C)C(=O)Nc1c2c(nn1-c1ccccc1)CSC2,-3.16% (inactive),
NS(=O)(=O)c1ccc(CCNC(=O)c2nc(CS(=O)(=O)c3ccc(Cl)cc3)no2)cc1,0.186% (inactive),
CCOC(=O)c1c(S(=O)(=O)Nc2ccc(CN3CCC(C)CC3)cc2)c(C)n(C)c1C,-1.56% (inactive),
O=C(c1cc(C(F)(F)F)cc(C(F)(F)F)c1)N1CCC2(CC1)CN(c1ccncc1)C2,10.8% (inactive),
O=c1c2ccccc2nc2n1C(CSCc1ccccc1)CS2 (stereo not given),5.71% [at 0.365 µM] (inactive),
COCCN(CCOC)S(=O)(=O)c1ccc(/C(O)=C(\C#N)c2nc3ccccc3[nH]2)cc1,25.6% (inactive),
Cc1nnc(SCC(N)=O)n1CC1CCCO1 (stereo not given),3.36% (inactive),
COc1ccc(C(=O)Cc2cnn(-c3ccccc3)c2)c(O)c1,-9.96% (inactive),
Cc1nn(C(C)(C)C)c(OC(=O)CC(C)C)c1S(=O)(=O)c1ccccc1,5.08% (inactive),
O=C(CSc1nnc(-c2ccccc2O)o1)NC1CCCCC1,-6.98% (inactive),
CCC1(C)Cc2c(sc3nnn(CC(=O)Nc4ccc(Cl)cc4)c(=O)c23)CO1 (stereo not given),-0.473% (inactive),
O=C1c2cccc3cc(Br)cc(c23)C(=O)N1Nc1ccccc1,-18.6% (inactive),
CCC(=O)Nc1nc(C)c(C(=O)Nc2cccc(Cl)c2)s1,-4.36% (inactive),
COc1ccc(-c2nn(-c3ccccc3)cc2C(=O)Nc2nccs2)cc1OC,,22.4 µM (active)
c1ccc2cc3c(NCCN4CCOCC4)ccnc3cc2c1,,12.6 µM (active)
S=c1[nH]nc(-c2ccncc2)n1/N=C/c1ccccc1Cl,2.33% (inactive),
O=C(NCCc1ccccc1)C1CC1,-4.59% (inactive),
COc1ccc(CNC(=O)C(C)NCc2ccccc2Cl)cc1 (stereo not given),5.57% (inactive),
CCn1c(=S)sc2c(=O)n(CC(=O)Nc3cccc(Br)c3)c(C)nc21,-2.31% (inactive),
CCc1ccc2c(c1)C1(NN=C(c3ccccc3)S1)C(=O)N2 (stereo not given),,6.31 µM (active)
O=C1Nc2cc(C(=O)N3CCN(c4ccc(F)cc4)CC3)ccc2NC1CSCc1cccc(F)c1 (stereo not given),3.66% (inactive),
CC(=O)c1nn(-c2cccc(C(F)(F)F)c2)c(=O)[nH]c1=O,6.04% (inactive),
CCSc1nnc(-c2cc3c(s2)-c2ccccc2CC3)o1,,2.51 µM (active)
O=[N+]([O-])/C=C/c1ccc2c(ccn2Cc2ccccc2)c1,,11.2 µM (active)
Cc1ccc(S(=O)(=O)c2ccc(Oc3ccccc3)cc2)cc1,-26.4% (inactive),
N#Cc1ccc(C(=O)Nc2cccc3cccnc23)c(F)c1,-9.47% (inactive),
COc1ccc(CN(C)C(=O)Cc2ccsc2)c(OC)c1OC,-2.7% (inactive),

Compound,"activity, negative = inhibition",Potency
CCOC(=O)c1ccccc1NS(=O)(=O)c1c(C)nc2sccn2c1=O,-4.73% (inactive),
Cc1cccc(NC(=O)C(C)SCc2ccccc2)c1 (stereo not given),-3.55% (inactive),
O=C(NCC(=O)N1CCN(c2ncc(C(F)(F)F)cc2Cl)CC1)c1ccc(Br)o1,-12.2% (inactive),
Cc1ccc(S(=O)(=O)CC(=O)Nc2nnc(C)s2)cc1,0.532% (inactive),
CCCOc1ccc(Cc2c(O)nc(SC)[nH]c2=O)cc1C,-7.9% (inactive),
CC(=O)c1nc2ccccc2n1Cc1ccccc1,3.73% (inactive),
O=C(Nc1cccc(C(F)(F)F)c1)c1cc(Br)cc(Br)c1O,,4.47 µM (active)
COc1ccc(-c2csc(Nc3ccc(O)cc3)n2)cc1,,12.6 µM (active)
COc1ccc(C(=O)Nc2ccc(NC(=O)C(C)C)nc2)cc1,6.09% (inactive),
CS(=O)(=O)Nc1cccc(C2=NN(C(=O)c3cccc(F)c3)C(c3cccs3)C2)c1 (stereo not given),8.13% (inactive),
CCSc1ncc(Cl)c(C(=O)Nc2cc(C)ccc2C)n1,0.583% (inactive),
CC(=O)Nc1ccc(S(=O)(=O)N2N=NC3C2C2CC4C3(CN(C(=O)OC(C)(C)C)S4(=O)=O)O2)cc1 (stereo not given),2.47% (inactive),
CCC(Cc1ccccc1)NS(=O)(=O)c1ccc2c(c1)NC(=O)CS2 (stereo not given),1.55% (inactive),
CN(c1ccccc1)S(=O)(=O)c1ccc2[nH]c(=O)[nH]c2c1,-15.9% (inactive),
CCOc1ccccc1/C=N/Nc1nc2ccccc2o1,,7.08 µM (active)
Cn1c2ccccc2c(=O)c2c(=O)n(Cc3ccco3)c(COc3ccccc3)nc21,,17.8 µM (active)
CCC(NC(=O)c1cc(COc2ccc(F)c(F)c2)on1)c1ccncc1 (stereo not given),-21% (inactive),
COc1cc(/C=C(\C#N)c2nc3c(s2)CC(C)CC3)ccc1O (stereo not given),,4.47 µM (active)
Cc1ccnc(N2C(=O)c3ccccc3C2Nc2ccc3c(c2)OCCO3)c1 (stereo not given),16% (inactive),
Cc1ccc(-n2ncc3c2CCCC3NC(=O)c2cnccn2)cc1C (stereo not given),-18.1% (inactive),
CCCc1cc(=O)oc2c(C)c(OCC(=O)Nc3ccccn3)ccc12,2.02% (inactive),
COc1ccc([N+](=O)[O-])cc1NCC(=O)c1ccc(C)cc1,2.56% (inactive),
O=C(Nc1ccc(N2CCN(C(=O)c3ccccc3)CC2)c(Cl)c1)c1cccnc1,,17.8 µM (active)
COc1ccc(C(=O)NC(C)CCc2ccccc2)c(OC)c1 (stereo not given),14.5% (inactive),
O=C(CCS(=O)(=O)c1ccccc1)NC1CCCC1,-6.21% (inactive),
Cc1ccc(-c2nc3ccccc3[nH]c2=O)cc1,-9.75% (inactive),
COc1ccc(CCNC(=O)NS(=O)(=O)c2ccc(C)cc2)cc1OC,3.35% (inactive),

Compound,"activity, negative = inhibition",Potency
Fc1ccccc1CNC(=S)Nc1ccc(Cl)cc1,,7.08 µM (active)
COc1cccc(OC)c1C(=O)NC(=S)Nc1ccc(N2CCOCC2)c(Cl)c1,-28.6% (inactive),
CCc1ccc(-c2nnn(Cc3nc4ccccc4s3)n2)cc1,,10 µM (active)
CCn1c(SCC(=O)Nc2ccc(Br)cc2)nc2sc3c(c2c1=O)CCN(C)C3,6.53% (inactive),
S=C(NCCc1ccccc1)N1CCCCC1,-1.99% (inactive),
COc1ccccc1/C=N\Nc1cc(C)nc(-n2nc(C)cc2C)n1,,0.355 µM (active)
C#CC(CCN1CCCCC1)(OC)c1ccccc1 (stereo not given),-3.36% (inactive),
Cc1cccc(NC(=O)c2cccnc2Cl)n1,6.9% (inactive),
Cc1ccc2c(cnn2C(=O)CCC(=O)NC2CCCC2)c1,2.56% (inactive),
O=C(c1ccc(Cl)cc1)N1N=C(c2ccccn2)CC1(O)C(F)(F)F (stereo not given),,4.47 µM (active)
CC(=O)c1ccc(Oc2cc(C)nc(-n3nc(C)cc3C)n2)cc1,,6.31 µM (active)
O=C(CC(=O)N/N=C\c1ccc(F)cc1)NCCc1ccccc1,-1.58% (inactive),
CC(Oc1ccc(Br)cc1Br)C(=O)NC1CCCC1 (stereo not given),-2.5% (inactive),
CN(C)S(=O)(=O)c1ccc(C(=O)NCCN=C2NS(=O)(=O)c3ccccc32)cc1,-0.064% (inactive),
O=C(Nc1ccccc1)OCc1cc(-c2ccc(Cl)cc2)on1,-8.41% (inactive),
Cc1cccc(C(=O)OCC(=O)Nc2ccc(F)cc2)c1,-3.7% (inactive),
Cc1ccc(NC(=O)Nc2cccnc2)cc1,-10.8% (inactive),
CCOc1ccc(N(CC(=O)Nc2ccccc2F)S(=O)(=O)c2c(C)[nH]c(=O)[nH]c2=O)cc1,-3.41% (inactive),
Cc1nc2c(c(=O)n1Cc1ccco1)c1nc3ccccc3nc1n2Cc1ccccc1,-20.3% (inactive),
CCC(C(=O)NCc1cccnc1)n1nc(C)c2sc3ccccc3c2c1=O (stereo not given),-10.1% (inactive),
COc1ccc(C(=O)CSc2nnc(COc3ccccc3)n2Cc2ccco2)cc1,-4.45% (inactive),
CCN1CCN(CCNC(=O)c2ccc3c(c2)NC(=O)/C(=C\c2ccc(OC)c(OC)c2)S3)CC1,-5.66% (inactive),
Cc1[nH]n(-c2ccccc2)c(=O)c1N=Nc1ccccc1C(=O)N1CCCCC1,3.52% (inactive),
COc1ccc(NC(=S)NCC2CCN(c3ccc(OC)cc3)C2)cc1 (stereo not given),,4.47 µM (active)
